# Screening results (PubChem)
# GC-A act: GC-A (human) enzyme activation; HEK293 GC-A cells, cGMP TR-FRET, EC30 ANP; 0% at EC30 ANP, 100% saturating ANP; activation, % at 10 µM; 370,000 tested, 0.14% active; AID 1671463; in the data active = activation above about 40%
# PG9 binder: binds the HIV-1 gp120 antibody PG9; 360,000 tested, 0.43% active; AID 624416; inhibition, % at 6.7 µM; TR-FRET gp120-PG9 antibody binding; in the data active = inhibition above about 8.5%
# V-ATPase pH: alters yeast V-ATPase proton transport | S. cerevisiae, pHLuorin cytosolic pH fluorescence | response, % at 10 µM | 350,000 tested, 0.37% active; in the data active = response mostly above about 7.3%, no sharp cut-off; inactive = mostly below about 5.4%; also: actives read high
# NPR2 activator: GC-B (human) receptor activation; HEK293-GC-B cells, CNP EC30, cGMP TR-FRET; 0% at EC30 CNP, 100% saturating CNP; 370,000 tested, 0.11% active; activation, % at 10 µM;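 active = activation at 10 µM reaching about 35% in either raw or pattern-adjusted values, limit read from the data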
# Target sequence (P20594 whole entry, looked up): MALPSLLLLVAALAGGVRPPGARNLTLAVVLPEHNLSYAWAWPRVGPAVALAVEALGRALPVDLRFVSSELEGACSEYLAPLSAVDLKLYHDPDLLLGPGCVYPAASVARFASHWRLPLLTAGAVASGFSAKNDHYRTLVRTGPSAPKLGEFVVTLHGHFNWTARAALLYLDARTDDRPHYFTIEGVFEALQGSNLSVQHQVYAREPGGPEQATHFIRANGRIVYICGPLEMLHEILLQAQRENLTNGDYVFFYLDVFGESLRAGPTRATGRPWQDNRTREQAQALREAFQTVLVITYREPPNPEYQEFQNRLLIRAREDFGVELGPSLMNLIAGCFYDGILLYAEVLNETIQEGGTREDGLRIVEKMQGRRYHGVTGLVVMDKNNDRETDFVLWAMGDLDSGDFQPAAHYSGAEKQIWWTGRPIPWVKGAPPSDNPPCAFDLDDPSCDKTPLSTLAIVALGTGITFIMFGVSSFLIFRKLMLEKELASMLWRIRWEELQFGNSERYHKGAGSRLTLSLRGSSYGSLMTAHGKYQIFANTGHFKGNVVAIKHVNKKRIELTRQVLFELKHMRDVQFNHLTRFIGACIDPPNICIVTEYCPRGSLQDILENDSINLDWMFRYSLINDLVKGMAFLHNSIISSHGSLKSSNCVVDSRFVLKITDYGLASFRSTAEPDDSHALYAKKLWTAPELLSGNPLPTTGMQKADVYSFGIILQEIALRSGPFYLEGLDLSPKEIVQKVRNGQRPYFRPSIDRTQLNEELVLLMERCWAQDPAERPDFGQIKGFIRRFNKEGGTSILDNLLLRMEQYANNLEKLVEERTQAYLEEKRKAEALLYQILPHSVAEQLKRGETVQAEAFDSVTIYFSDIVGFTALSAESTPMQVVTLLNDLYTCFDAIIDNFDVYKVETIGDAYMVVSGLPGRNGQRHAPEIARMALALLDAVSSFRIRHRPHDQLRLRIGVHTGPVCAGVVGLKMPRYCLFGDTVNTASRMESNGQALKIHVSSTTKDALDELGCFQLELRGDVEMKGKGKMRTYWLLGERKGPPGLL
# NR1D1 modulator: modulates human Rev-erb alpha binding to DNA. Rev-erbα–FITC-DNA binding, fluorescence polarization, 90 min. activity, % at 10 µM. 370,000 tested, 0.79% active. P20393;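 active = activity above about 14%, limit read from the data; passing the limit was not always enough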;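 also: 0% = DMSO wells with 35 nM protein and 100% = DMSO wells with 750 nM protein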
# PG9 binder conf: confirmation of small molecules binding HIV-1 gp120 antibody PG9. shares compounds with PG9 binder. TR-FRET PG9 antibody binding, biochemical. inhibition, % at 6.7 µM. 1,500 tested, 90% active; in the data active = inhibition above about 9%
# PGV04 counter: counter-screen for PG9 binders: binding control antibody PGV04 | shares compounds with PG9 binder | TR-FRET PGV04 antibody-gp120 binding, biochemical | inhibition, % at 6.7 µM | 1,500 tested, 95% active; in the data active = inhibition above about 9.5%
# PG9 bind DR: small molecules binding HIV-1 gp120 antibody PG9; 95 tested, under 10 active; IC50, µM; shares compounds with PG9 binder; TR-FRET PG9 antibody-gp120 binding inhibition; in the data active = IC50 below about 10 µM
# PGV04 binding DR: counter-screen for PG9 binders: binding to control antibody PGV04; shares compounds with PG9 binder; TR-FRET binding to control antibody PGV04; IC50, µM; 95 tested, 20% active; AID 651937
# PG126 DR counter: PG126 binding, dose response counter-screen; AID 651939; 95 tested, 20% active; shares compounds with PG9 binder; TR-FRET binding to antibody PG126, counterscreen; IC50, µM
# Rev-erbA confirm: confirmation of modulators of human Rev-erb alpha DNA binding. Rev-erb alpha FITC-DNA binding, fluorescence polarization, 90 min. activation, % at 25 µM. shares compounds with NR1D1 modulator. AID 1259319. 3,000 tested, 61% active;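 active = activation at or above a set limit, or at least 3 SD above the negative control mean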;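 also: 0% = 35 nM protein with DMSO and 100% = 750 nM protein high control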
# RORg counter: affects RORgamma DNA binding in a Rev-erb alpha counter-screen; 910 tested, 8% active; AID 1259320; shares compounds with NR1D1 modulator; purified RORgamma protein-FITC-DNA binding, fluorescence polarization; IC50, µM;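 active = Compounds whose fitted half-maximal concentration for disrupting protein-DNA binding is below 10 micromolar; the record names Rev-erb in its text, so the target is in doubt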
# Starred values were filed as active, the others as inactive; i = inactive; . = no result given. This is a sample that favours compounds with a hit; in the whole collection about 1.6% have one here. Rule as the data show it, unless noted: active = IC50 below about 9 µM; inactive = the rest.
SMILES,GC-A act,PG9 binder,V-ATPase pH,NPR2 activator,NR1D1 modulator,PG9 binder conf,PGV04 counter,Rev-erbA confirm,others
COc1ccc(NC(=O)CSc2nc3ccccc3c3nc4ccccc4n23)cc1,1,-1,0,5,7,.,.,.,
CCCCN1C(=O)/C(=C2/Sc3ccccc3N2C)S/C1=N\c1ncn[nH]1,3,-2,0,10,72*,.,.,1,
COc1ccc(C2=NN(C(=O)CSc3nnc(C)n3C)C(c3ccco3)C2)cc1 (stereo unspecified),-3,-3,3,1,-3,.,.,.,
CCC[C@H]1[C@@H](OC(=O)NCc2ccc(C)o2)CC[C@@]23CCCN2C(=O)CCC[C@@H]13,-13,.,.,-14,5,.,.,.,
COC(=O)c1ccc2nc(NC(=O)C(C)(C)C)sc2c1,-7,0,-1,0,6,.,.,.,
CC(=O)OC12CCCN(C1)/C(=C/c1ccc(Cl)cc1)C2 (stereo unspecified),2,.,.,-10,-1,.,.,.,
O=C(c1cc2cc(Cl)ccc2[nH]1)N1CCN(c2ccccn2)CC1,-3,27*,0,-2,51*,7,23*,41*,RORg counter=5.4*
COc1ccc(/C(O)=C2/C(=O)C(=O)N(CC3CCCO3)C2c2cccc(OC)c2)cc1 (stereo unspecified),-2,2,-2,7,-1,.,.,.,
COc1ccccc1NC(=O)COC(=O)c1ccc2c(c1)OCCO2,2,11*,1,-3,22*,6,10*,32*,RORg counter=>40
Cc1onc(-c2ccccc2Cl)c1C(=O)Nc1nnc(-c2ccc(F)cc2)s1,-1,-1,2,5,2,.,.,.,
COc1ccccc1N1C(=O)C2C(C(=O)c3ccccc3)=NN(c3ccc(Br)cc3)C2C1=O (stereo unspecified),9,13*,-13,-10,66*,17*,28*,21*,
Cc1ccc(NC(=O)CCn2cnc3ccccc3c2=O)cc1Cl,-1,13*,-4,-6,9,18*,23*,.,
O=C(Cc1cccs1)N/N=C\c1ccc([N+](=O)[O-])s1,4,-1,-1,-1,-4,.,.,.,
COC(=O)c1cc(-c2cccs2)c(=O)n2c1CCC2,4,.,.,-6,0,.,.,.,
N#Cc1c(N)nc2c3c(sc(=N)c2c1N)NC(=O)CC3c1c(F)cccc1Cl (stereo unspecified),-29,17*,-3,-24,58*,22*,30*,62*,RORg counter=2.9*
C=CCN1[C@H](CO)[C@H](c2ccc(Br)cc2)[C@@H]1C#N,-2,.,.,-6,3,.,.,.,
Cc1ccc(F)cc1N=Cc1c(O)c2ccccc2oc1=O,.,.,1,.,.,.,.,.,
CCOCC(=O)Nc1c(C(=O)Nc2ccccc2OC)oc2ccccc12,5,1,1,-2,47*,.,.,39*,
CCOc1ccc(-n2c(=O)c3sccc3n(CC(=O)Nc3cccc(OC)c3)c2=O)cc1,-5,24*,0,4,31*,26*,43*,27*,
Cc1cc(C)c(C#N)c(SCCS(=O)(=O)c2ccc(Cl)cc2)n1,-6,1,-2,-3,3,.,.,.,
CCNc1nc(Cl)nc(-c2cn(-c3ccccc3)c3ccccc23)n1,-2,11*,0,-2,42*,9.0*,9.4*,14,
COc1cccc(C(=O)Nc2ccc3c(C)cc(=O)oc3c2)c1,-2,9.7*,5,0,20*,21*,31*,0,
O=C(O)c1cc(-c2cccs2)nc2ccc(F)cc12,3,4,-3,0,-1,.,.,.,
COc1cccc(OCc2nc3ncc(Br)cc3[nH]2)c1,-14,51*,-2,-8,26*,52*,64*,17*,
N#Cc1c(N)nc2c3c(sc(=N)c2c1N)NC(=O)CC3c1ccccc1 (stereo unspecified),-37,57*,-2,-18,29*,55*,71*,41*,RORg counter=>40
SMILES,GC-A act,PG9 binder,V-ATPase pH,NPR2 activator,NR1D1 modulator,PG9 binder conf,PGV04 counter,Rev-erbA confirm,others
COC(=O)c1c(-c2ccccc2)csc1NC(=O)c1ccco1,-6,17*,-1,-13,19*,9.8*,14*,15,
Cc1ccc(-n2c(SCC(=O)Nc3ccccc3-c3ccccc3)nnc2-c2ccccn2)cc1,-6,.,.,-9,8,.,.,.,
COCCCN1C(=O)C(=O)/C(=C(/O)c2ccc(OCC(C)C)cc2)C1c1cccnc1 (stereo unspecified),4,1,0,5,1,.,.,.,
CCCOc1ccc(C(=O)Nc2nc(C)c(Cc3ccc4c(c3)OCO4)s2)cc1,-4,61*,1,-5,128*,25*,31*,83*,RORg counter=>40
CSc1ncccc1C(=O)OCc1ccc(C#N)cc1,1,9.8*,1,3,2,15*,20*,.,
CN(Cc1ccccc1)C(=O)CSc1nc2c(c(C(F)(F)F)n1)CCc1ccccc1-2,-1,-1,-1,-2,11,.,.,.,
N#Cc1ccc(CSc2nnc(NC(=O)c3ccc4ncsc4c3)s2)cc1,7,32*,-9,-1,60*,30*,48*,23*,
CN(C)S(=O)(=O)c1cccc(C(=O)N/N=C\c2ccc(-c3ccccn3)cc2)c1,0,.,.,-9,-1,.,.,.,
O=C(CSc1nc2nc3c(cc2c(=O)n1-c1ccccc1)CCCC3)Nc1ccccc1,1,18*,1,-4,27*,31*,46*,20*,
CC(C)Oc1cccc(-c2n[nH]c(=S)n2N=Cc2cccc([N+](=O)[O-])c2)c1,0,.,.,-10,2,.,.,.,
